Results taken from PubChem BioAssay (Tox21).
Results filed as inconclusive are left out. A call without a number means that no potency is given here. Unmarked numbers belong to inactive results. Active and inactive are the calls of the source. Calls come from the whole dose curve.

These compounds were tested against D(2) dopamine receptor (Homo sapiens) (UniProt P14416) (assay: Dopamine D2 receptor (DRD2) small molecule agonists, cell-based qHTS assay (AID 1963594; note: nearly all actives have a fitted effect of over 35% in size)). Conditions: HEK293-DRD2 cAMP HTRF, agonist mode, 30 min; series mostly up to 92.4 µM.
Source text: National Center for Advancing Translational Sciences [NCATS]
Division of Preclinical Innovation [DPI]
U.S. Environmental Protection Agency [EPA]
National Institutes of Environmental Health Sciences [NIEHS]
National Toxicology Program [NTP]
U.S. Food and Drug Administration [FDA]
DRD2 is the D2 subtype of the dopamine receptor, which is coupled to Gi subtype of G protein-coupled receptor. This G protein-coupled receptor inhibits adenylyl cyclase activity. The DRD2-HEK293 cell line stably expressing D2 dopamine receptor can be used for screening agonists and antagonists of interactions between D2 and its ligands. The Hek293-DRD2 cAMP assay is based on HTRF technology. It measures changes of cAMP accumulation in response to Gi coupled GPCR activation or inhibition.
Tox21 Assay Protocol Summary:
DRD2-Hek293 cells were dispensed at 600 cells/3uL/well in 1536-well white plates using a Multidrop Dispenser. After the assay plates were incubated at a 37 C/5% CO2 incubator for 24 h, 1 uL of Ro20-1724 at final concentration of 0.1 mM was transferred to the assay plate by a Flying Reagent Dispenser. Following Ro20-1724 addition, 23 nL of compound dissolved in DMSO, positive controls or DMSO only was added to the assay plates via Wako pintool station. The assay plates were incubated at room temperature for 10 min. Next, 1 uL of NKH477 at 200nM was added into the plates. After the assay plates were incubated at room temperature for an additional 30 min, 2.5 ul/well of cAMP-d2 and 2.5 ul/well of anti-cAMP-cryptate were added respectively into the assay plates using a Flying Reagent Dispenser. The plates were incubated at room temperature for 1 h. The fluorescence intensity in the plates was measured at 340 nm excitation and 665 & 620 nm emission by an Envision plate reader.
Potency is the fitted concentration of half-maximal effect.

Chain of D(2) dopamine receptor (Homo sapiens) (P14416 whole entry, looked up): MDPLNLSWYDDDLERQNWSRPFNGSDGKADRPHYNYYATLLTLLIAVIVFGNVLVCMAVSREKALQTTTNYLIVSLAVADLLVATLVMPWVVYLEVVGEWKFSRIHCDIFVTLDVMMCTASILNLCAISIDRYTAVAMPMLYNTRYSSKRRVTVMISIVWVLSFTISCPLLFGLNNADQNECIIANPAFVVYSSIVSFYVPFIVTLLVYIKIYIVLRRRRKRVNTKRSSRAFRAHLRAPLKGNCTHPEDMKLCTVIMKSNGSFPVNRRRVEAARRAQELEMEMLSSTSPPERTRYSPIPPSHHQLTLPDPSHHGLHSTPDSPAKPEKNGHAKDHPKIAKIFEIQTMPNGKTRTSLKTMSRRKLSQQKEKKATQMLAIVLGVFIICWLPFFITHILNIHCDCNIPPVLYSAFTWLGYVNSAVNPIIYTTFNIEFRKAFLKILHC

Row | Structure (SMILES) | Potency | activation
1 | CC(C)CCCCCOC(=O)CCS | inactive | –
2 | CO[Si](CCCNCCN)(OC)OC | inactive | –
3 | O=C1NC(=O)[C@@]2(CCOc3ccc(F)cc32)N1 | 110 nM (active) | –
4 | C=CCCCCCCCC | inactive | –
5 | CCSC(=O)N(CC(C)C)CC(C)C | inactive | –
6 | CC/C=C\C#N | inactive | –
7 | COC(=O)C1=C(C)NC(C)=C(C(=O)OCC(C)C)C1c1ccccc1[N+](=O)[O-] (stereo not given) | inactive | –
8 | Cc1sccc1Br | inactive | –
9 | Nc1nc(=O)n([C@@H]2O[C@H](CO)[C@@H](O)[C@@H]2F)cc1I | inactive | –
10 | O=S(=O)(O)CCS | inactive | –
11 | CC(=O)N[C@@H](CC(C)C)C(=O)O | inactive | –
12 | CCCCCCCCCCCCOCCO | inactive | –
13 | CC1(C)C(O)C(C)(C)C1O (stereo not given) | inactive | –
14 | CC(=O)CC(=O)Nc1ccccc1 | inactive | –
15 | CC(C)(C)c1nnc(NS(=O)(=O)c2ccc(N)cc2)s1 | inactive | –
16 | CCCCN(CCO)CCO | inactive | –
17 | CC(C)OC(=O)C(O)(CC(=O)O)CC(=O)O | inactive | –
18 | CC1(C)[C@@H]2CC[C@@]1(C)[C@H](O)C2 | inactive | –
19 | N[C@H](C(=O)O)c1ccc(O)cc1 | – | -12.3% [at 19 µM]
20 | c1ccc(SCCSc2ccccc2)cc1 | inactive | –

Row | Structure (SMILES) | Potency | activation
21 | O=C(/N=N/C(=O)OCc1ccccc1)OCc1ccccc1 | inactive | –
22 | N#CC1(c2ccc(F)cc2)CCC(=O)CC1 | inactive | –
23 | O | inactive | –
24 | OC[C@H]1O[C@H](O[C@H]2O[C@H](CO)[C@@H](O)[C@H](O)[C@H]2O)[C@H](O)[C@@H](O)[C@@H]1O | inactive | –
25 | CS(C)(=O)=O | inactive | –
26 | C=C(C)[C@H]1CC=C(C)C(=O)C1 | inactive | –
27 | C=CC(=O)NC(C)C | inactive | –
28 | c1ccc2cnncc2c1 | inactive | –
29 | Cn1sccc1=O | inactive | –
30 | CN1CCCC1 | inactive | –
31 | O=C1Nc2ccccc2C1(c1ccc(O)cc1)c1ccc(O)cc1 | inactive | –
32 | CC(=O)Nc1ccc(N=Nc2cc(C)ccc2O)cc1 | inactive | –
33 | CCC(C)CO (stereo not given) | inactive | –
34 | CC1C(C)(C)C2=C(C(=O)CCC2)C1(C)C (stereo not given) | inactive | –
35 | NC(=O)CCCCC(N)=O | inactive | –
36 | CC(=O)c1cc(C)oc1C | inactive | –
37 | CCOC(=O)c1ccc(O)c(O)c1 | inactive | –
38 | CC1COc2ccccc2N1C(=O)C(Cl)Cl (stereo not given) | inactive | –
39 | CCCCCCCC/C=C\CCCCCCCC(=O)OCCCC | – | -5.29% [at 19 µM]
40 | CC[C@]1(O)C[C@@H]2CN(CCc3c([nH]c4ccccc34)[C@@](C(=O)OC)(c3cc4c(cc3OC)N(C)[C@H]3[C@@](O)(C(=O)OC)[C@H](OC(C)=O)[C@]5(CC)C=CCN6CC[C@]43[C@@H]65)C2)C1 | inactive | –
